40 molecules from PubChem BioAssay (NCI) can be followed below.

The panel holds about 83,000 compounds, 20% with a hit somewhere; the sample as a whole holds those more often.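 48-hour exposure, single concentration, 96-well plates; percent growth endpoint where 0 means no net growth. Active: below 10.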 A number with no mark means an inactive call. Active and inactive are the calls of the source.

This experiment concerns HL-60(TB) leukemia. Kind of experiment: NCI-60 one-dose screen, 48 h (100 = growth as untreated, 0 = no growth, -100 = all killed). Particulars: 10 µM unless noted.
Turning to `CCc1ccc(Nc2ncnc3c2cnn3-c2cccc(Br)c2)cc1`, the growth was 114%.

`CSc1ccc2c(c1)c(CCN)c(C)n2Cc1ccc(Cl)c(Cl)c1`: the growth is -69.9% (active).

On to `N#Cc1c(-c2ccc(F)cc2)c(C#N)c2c(C#N)c(N)nn2c1N`, for which the growth is 99.7%.

Turning to `COc1ccc(CSc2nc3cc(OC)c(OC)cc3c(=O)n2-c2ccc(Cl)cc2)cc1`, the growth is 104%.

In the case of `CCCCCC(=O)N(CCCC)CCCC`, the growth is 109%.

On to `COc1ccc(C2CC(=O)c3c(nc4ccc(Cl)cc4c3N)C2)cc1` (stereo not given), for which the growth is 99.1%.

`COc1cc(/C=C\C(=O)O)ccc1OCc1ccccc1`: the growth is 122%.

On to `Cc1ccc(C)c(-c2csc(Nc3ccc(C)c(C)c3)n2)c1`, for which the growth was 34.4%.

Turning to `c1cc(OCCN2CCCCC2)cc(-c2n[nH]c3ccc(-c4ncn[nH]4)cc23)c1`, the growth was 39%.

For `NC1[C@H](c2c[nH]c3ccccc23)c2c([nH]c3ccccc23)[C@H]1c1c[nH]c2ccccc12` (stereo not given in full), the growth was 119%.

Regarding `COC(=O)c1ccc(NC(=O)Nc2ccc(C(=O)OC)cc2)cc1`, the growth was 92.8%.

Regarding `CN(C)C1CN(C(=O)c2cc(-c3ccc4ncnc(N5CCc6cc(F)c(Cl)cc65)c4c3)cnc2N)C1`, the growth was -1.16% (active).

Take `Cc1cc(C)cc(OCC(=O)O)c1`: the growth was 86%.

On to `Cc1cc(N/C=c2\sc3ncnn3c2=O)no1`, for which the growth is 111%.

In the case of `CC(C)(C)CC(C)(C)NC(=O)Nc1ncccc1OCc1ccccc1`, the growth was 90.5%.

Take `CC(=O)OC1Oc2cc(C)c(C)cc2-c2oc(=O)c(-c3cc4ccc(N(C)C)cc4oc3=O)cc21` (stereo not given): the growth was 25.6%.

Consider `Cc1cc(C)nc(SC2=C(Nc3ccc(C)c(Cl)c3)C(=O)N(Cc3ccccc3)C2=O)n1`, for which the growth was 26.1% [30 µM].

Consider `O=C(NC[C@H](O)CO)c1ccncc1Nc1ccc(I)cc1F`, for which the growth was 24.2%.

With `COc1ccc(OC)c(-c2c(C#N)c(-c3ccc(Cl)cc3)nc3c2c(-c2ccccc2)nn3-c2ccccc2)c1`, the growth is 99%.

For the molecule `Cc1nc2cc(Nc3nc(NCCN)nc(Nc4ccc(F)cc4)n3)ccc2n1Cc1ccccc1`, the growth is -21.5% (active).

Take `C=C(CN1CC=CCC1)[C@@H]1CC[C@]2(CO)CC[C@]3(C)[C@H](CC[C@@H]4[C@@]5(C)CC[C@H](O)C(C)(C)[C@@H]5CC[C@]43C)[C@@H]12`: the growth is 99.9%.

Take `CCOc1cccc(/C=N/NC(=O)c2cccc(Nc3ccnc(C(F)(F)F)c3)c2)c1O`: the growth was 14.1%.

As to `CCOC(=O)c1ccc(Nc2sc(C(=O)c3cccc([N+](=O)[O-])c3)c(N)c2C#N)cc1`, the growth was 4.04% (active).

With `CC(Oc1ccc(Cl)cc1)c1ccccc1` (stereo not given), the growth is 93.6%.

In the case of `O=C(N/N=C/c1coc2ccccc2c1=O)c1cc2oc(-c3ccccc3)cc2[nH]1`, the growth is 99%.

On to `O=C(/C=C/c1ccccc1)n1c(-c2ccccc2)nc2ccccc21`, for which the growth is 101%.

Take `COc1cc(-c2cc(-c3ccc(Nc4ncnc5cc(Cl)ccc45)cc3)nc(N3CCCCC3)n2)cc(OC)c1OC`: the growth is 91.6%.

In the case of `COc1ccc(/C(C)=C(\c2ccc(OCCN3CCCCCC3)cc2)c2ccc(OC(=O)c3ccccc3)cc2)cc1`, the growth was 31.2%.

For `CCOC(=O)c1nn(CC(O)c2ccccc2)c(NC(=O)Nc2cccc(F)c2)c1C` (stereo not given), the growth was 108%.

As to `C=C(C)[C@@H]1C[C@@H]2Cc3ccc(Cl)c(C)c3N1O2`, the growth was 3.4% (active).

As for `Cc1cccc(C[C@H](NC(=O)Nc2ccc(C)cc2F)C(=O)N[C@@H]2C(=O)N3C[C@H](O)C[C@H]3C(=O)N3CCN(C)C[C@H]3C(=O)N[C@@H](C)C(=O)N3C[C@H](C)C[C@H]3C(=O)O[C@H]2C)c1`, the growth was 24.2%.

Regarding `Fc1ccc(Cn2cc(CSc3nc4ccccc4o3)nn2)cc1`, the growth was 104%.

In the case of `CSc1nc(N)c2c(n1)NC(c1ccccc1)C1CCc3ccccc3C1=N2` (stereo not given), the growth is 26.4%.

As for `N#Cc1c(-c2ccc(Cl)cc2)nc2c(c(-c3ccccc3)nn2-c2ccccc2)c1-c1ccc(O)cc1`, the growth was 32.8%.

`O=c1n(CC2CO2)c(=O)n(CC2CO2)c(=O)n1CC1CO1` (stereo not given): the growth is 20.4%.

For the molecule `O=C1c2ccccc2C(=O)c2c1oc1ccc3ccccc3c21`, the growth was 100%.

With `CC/C=C\C[C@H](O)C/C=C1/C(=O)C=C[C@@H]1C/C=C\CCCC(=O)OCCS(=O)(=O)c1ccccc1`, the growth was 62.1%.

Turning to `COc1cc2ncnc(Nc3ccc(S(=O)(=O)Nc4nccs4)cc3)c2cc1OCCCN1CCOCC1`, the growth was 112%.

Take `COc1ccc(-c2ccc(-c3ccc(C(=N)N)o3)o2)cc1`: the growth was -46.2% (active).

Consider `COc1ccc(-c2cc(-c3cccnc3)nc3sc4c(N)c(C(C)=O)c(-c5ccccc5)nc4c23)cc1OC`, for which the growth was 78%.
